NR2F2 inh – blocks human COUP-TFII nuclear receptor. P24468. HEK293T NGFI-A luciferase reporter, luminescence. inhibition, % at 8.6 µM. AID 686940. 370,000 compounds, 0.7% hits;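 active means inhibition above a per-plate cutoff, mean inhibition of test wells between control levels plus 3 SD, cut at about 38% in these data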;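 further: cells cotransfected with COUP-TFII expression vector driving the NGFI-A reporter; 0% = median of COUP-TF2 test wells and 100% = reporter-only cells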
NCOA3 inh – inhibits human SRC3 coactivator | Q9Y6Q9 | inhibition, % at 3.6 µM | AID 588352 | 360,000 compounds, 0.17% hits | HEK293 GAL4-SRC3 luciferase reporter, luminescence;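 active means inhibition above a per-campaign cutoff, the mean of all compounds plus 3 SD, cut at about 60% in these data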;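 further: 0% = DMSO-treated cells and 100% = gossypol-treated cells at 36 µM; higher means less SRC3-driven luciferase light from the GAL4 reporter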
NCOA1 inh – inhibitors of human steroid receptor coactivator 1 (SRC1); HEK293 GAL4-SRC1 luciferase reporter, luminescence; AID 588354; Q15788; inhibition, % at 3.6 µM; 360,000 compounds, 0.12% hits;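 active means inhibition above the campaign mean plus 3 SD, with each screening campaign given its own cutoff, cut at about 60% in these data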;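 further: 0% = DMSO treated cells and 100% = gossypol at 36 µM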
NCOA2 inhibitor – inhibits human steroid receptor coactivator 2 | HEK293 GAL4-SRC2 luciferase reporter, luminescence | 370,000 compounds, 0.17% hits | inhibition, % at 9 µM;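 active means inhibition above the mean inhibition of all tested compounds plus 3 SD, set per campaign, cut at about 52% in these data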;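 further: 0% = DMSO treated cells and 100% = cells given Gossypol at 36 µM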
Gli-Sufu block – blocks Gli-Sufu signaling in a luciferase reporter; Sufu-KO-LIGHT fibroblasts, Gli luciferase reporter luminescence; inhibition, % at 5 µM; 340,000 compounds, 0.74% hits; AID 588413;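 active means inhibition above about 55%, limit read from the data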;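 further: 0% = DMSO-treated cells and 100% = wells with medium but no cells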
NR5A2 inv ag – NR5A2 inverse agonism in reporter assay; O00482; HEK293T StAR-luciferase reporter, LRH-1 transfected, 24 h; inhibition, % at 3.6 µM; 360,000 compounds, 0.13% hits;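 active means inhibition above the mean inhibition of all tested compounds plus 3 SD, cut at about 73% in these data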;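 further: 0% = DMSO wells and 100% = reporter-only cells lacking LRH-1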
Gli-Sufu confirm – confirmation of Gli-SUFU pathway antagonists; shares compounds with Gli-Sufu block; Sufu-KO-LIGHT cells, Gli luciferase reporter, luminescence; inhibition, % at 5 µM; 2,500 compounds, 40% hits;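 active means mean inhibition at 5 µM reaching about 45%, limit read from the data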;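 further: plate controls were DMSO-treated cells for no effect and wells lacking cells for full effect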
SufuKO cytotox – counter-screen for Gli-SUFU antagonists: cytotoxicity | shares compounds with Gli-Sufu block | 2,500 compounds, 32% hits | Sufu-KO-LIGHT cells cytotoxicity, ATP luminescence | AID 651994 | cytotoxicity, % at 5 µM;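 active means mean cytotoxicity at 5 µM above about 25%, limit read from the data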;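 further: cells exposed to compound overnight for roughly 16 to 18 hours; plate controls were DMSO wells with cells for no effect and medium without cells for full effect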
Wnt3a cs – Wnt3a reporter inhibition counter-screen. shares compounds with Gli-Sufu block. Wnt-LIGHT cells, Wnt3a-driven luciferase reporter, luminescence. inhibition, % at 6.25 µM. 2,500 compounds, 20% hits. AID 651995;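 active means mean inhibition above about 25%, limit read from the data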
* hit, by the source's call; · = no result shown. Sampled rows, rich in hits. Any-hit rate of the full collection: about 1.3%.

SMILES | NR2F2 inh | NCOA3 inh | NCOA1 inh | NCOA2 inhibitor | Gli-Sufu block | NR5A2 inv ag | others
C[C@@H]1CN([C@@H](C)CO)C(=O)c2ccccc2-c2ccccc2CO[C@@H]1CN(C)Cc1ccc(Cl)c(Cl)c1 | 11 | · | · | -8 | · | ·
O=C(Cc1c(Cl)cccc1Cl)Nc1ccncc1 | -11 | 18 | -46 | 9 | -7 | 44
COC(=O)[C@@H](N[C@H](/C=C/c1ccccc1)[C@@H](O)Cc1ccccc1)c1ccccc1 | -3 | · | · | -8 | · | ·
CCOC(=O)c1c(CSc2nc(C)cc(C)c2C#N)n(C)c2cc(Br)c(OC(C)=O)cc12 | -9 | -5 | -10 | -14 | 79* | -9 | Gli-Sufu confirm=80*;SufuKO cytotox=38*;Wnt3a cs=10
C=CCn1nc([N+](=O)[O-])nc1Sc1cccc2cccnc12 | · | 3 | 11 | · | 68* | 7 | Gli-Sufu confirm=48*;SufuKO cytotox=15;Wnt3a cs=-93
O=C(CCCCCn1c(=S)[nH]c2ccc(N3CCOCC3)cc2c1=O)NCc1ccc(Cl)cc1 | -4 | 0 | -23 | -12 | 83* | -4 | Gli-Sufu confirm=17;SufuKO cytotox=15;Wnt3a cs=-13
CC(C)C[C@H]1COc2cccc(N3CCCCC3)c2S(=O)(=O)N1 | 6 | · | · | 13 | · | ·
COc1ccc(C2=Nn3c(nnc3C3CCCCC3)SC2)cc1 | 2 | · | · | 8 | · | ·
COc1ccc(OC)c(NC(=O)CN(c2ccc(C)cc2)S(=O)(=O)c2c(C)n[nH]c2C)c1 | -13 | 5 | 18 | -11 | -6 | 1
CN(C)C1=NC[C@H](Cc2ccccc2)N1CCCCc1ccccc1 | 6 | 24 | 11 | -5 | 54 | 7 | Gli-Sufu confirm=38;SufuKO cytotox=29*;Wnt3a cs=-18
Cc1cccc(C)c1NC(=O)CSc1nnnn1C | -11 | 10 | 0 | 12 | 57* | -8 | Gli-Sufu confirm=17;SufuKO cytotox=7;Wnt3a cs=-12
C=C1C(=O)OC2C=C(CO)C3OC3C3OC3(C)CC(OC(=O)/C(=C/C)COC(C)=O)C12 (stereo not drawn) | 14 | -67 | -116 | -39 | 68* | -11 | Gli-Sufu confirm=61*;SufuKO cytotox=19;Wnt3a cs=57*
C=C1[C@H](C)CN(S(=O)C(C)(C)C)[C@H]1CCO (stereo partly drawn) | -1 | · | · | -4 | · | ·
O=C(COC(=O)c1cc(=O)c2ccccc2o1)NCc1ccc(Cl)cc1 | -10 | 0 | 6 | -10 | · | 13
Cc1ccc(NC(=O)/C=C/c2ccc([N+](=O)[O-])s2)c(C)c1 | -7 | 31 | -23 | -12 | 72* | 13 | Gli-Sufu confirm=37;SufuKO cytotox=5;Wnt3a cs=90*
C=CCn1c(C)cc(C2=NNC(=NC(C)(C)C)SC2)c1C | 58* | 58 | 47 | 39 | 72* | 22 | Gli-Sufu confirm=75*;SufuKO cytotox=50*;Wnt3a cs=98*
Cc1ccc(C2NC(=O)c3[nH]nc(-c4ccccc4)c32)cc1 (stereo not drawn) | 9 | · | · | 2 | · | ·
COc1ccccc1NC(=O)CN(c1ccc(C)cc1)S(=O)(=O)c1c(C)n[nH]c1C | -1 | 21 | -10 | 2 | 56* | 11 | Gli-Sufu confirm=20;SufuKO cytotox=5;Wnt3a cs=-25
Cc1ccc(C23CC4CC(CC(NC(=O)NN)(C4)C2)C3)cc1 | 12 | 9 | -15 | 2 | 51 | 1 | Gli-Sufu confirm=9;SufuKO cytotox=-3;Wnt3a cs=3
COc1ccc(-c2ccc(C(=O)NCc3ccc(F)c(F)c3)c3occc23)c(C)c1 | 16 | 1 | 5 | 3 | · | 18
CCN(CC)CCNC(=O)c1ccc(NC(=O)c2cccc(S(=O)(=O)N3CCCCCC3)c2)cc1 | -16 | 2 | -9 | 11 | 51 | -37 | Gli-Sufu confirm=14;SufuKO cytotox=19;Wnt3a cs=-22
Cc1ccc(S(=O)(=O)N(C)C)cc1NC(=S)NC(C)CCC(C)C (stereo not drawn) | 4 | 7 | 13 | -4 | 56* | -12 | Gli-Sufu confirm=20;SufuKO cytotox=20;Wnt3a cs=-64
COc1ccc(NC(=O)CN(C)CC(=O)Nc2cccc(C(C)=O)c2)cc1 | 5 | -8 | 13 | 3 | 3 | 16
Cc1ccc2nc(-c3ccc(C#N)cc3)c(Cc3cccc(F)c3)n2c1 | -15 | · | · | -8 | · | ·
Cn1cc(C2(C)CCOc3ccccc32)c2ccccc21 (stereo not drawn) | -21 | · | · | 14 | · | ·
COc1ccc(NS(=O)(=O)c2cccc(C(=O)NC3CCN(Cc4ccccc4)CC3)c2)cc1 | 28 | 17 | -3 | 27 | 57* | 14 | Gli-Sufu confirm=35;SufuKO cytotox=10;Wnt3a cs=11

Screens: PubChem BioAssay, several laboratories
